H9c2 protect: cardioprotection against H2O2-induced cell death, primary screen, uHTS, H9c2 cells, ATPLite luminescence | H9c2 cardiomyocytes, H2O2 injury protection, 2 h | protection from H2O2 cell death, % at 20 µM | 360,000 tested, 0.63% active | AID 588492, 2011;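 active = compounds giving at least 50% protection of heart cells from peroxide-induced death in the single-dose screen, raw or plate-pattern-corrected value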;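 note: 0% = DMSO wells with peroxide and 100% = DMSO wells without peroxide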
CR mimetic SO: reduction of superoxide in aged yeast, primary screen, HTS. S. cerevisiae aged cells, superoxide DHE fluorescence; hits give low values. superoxide response (% of plate mean), % at 10 µM. 330,000 tested, 0.18% active;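 active = superoxide response under a set limit, about three screen SD below normal, cut at about 65% in these data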;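 note: yeast aged for seven days with compound at 30 °C before DHE staining; 100% = average MFI of all compound-treated wells on the plate with controls excluded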
SUMO Mot1 rescue: yeast Mot1-301 growth rescue at high temperature, primary screen, SUMOylation pathway inhibitor project, S. cerevisiae, ATP luminescence, 38.5C. S. cerevisiae Mot1-301 growth rescue; percent above DMSO median, 100 means doubled. growth rescue, % at 18.8 µM. 320,000 tested, 1% active. AID 2716, 2010;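 active = every valid replicate shows activation above 250% relative to neutral control wells; inactive = the rest, any valid replicate at or below 250%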;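 note: OY570 slx delta 5 strain wells were the positive control but not used for scaling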
FAS-TE inh: FAS thioesterase domain inhibitors, primary screen, biochemical, fluorescence intensity, uHTS. Fatty acid synthase (Homo sapiens), P49327. recombinant FAS-TE, OMFH fluorogenic substrate, fluorescence endpoint. inhibition, % at 15 µM. 360,000 tested, 0.67% active. AID 602261, 2012;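 active = compounds whose normalised, plate-corrected inhibition of enzyme fluorescence in the single-dose primary screen is 50% or more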;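 note: 0% = DMSO with enzyme and 100% = substrate without enzyme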
aDG glyco up: activators of alpha-DG glycosylation, primary screen, uHTS, Pro5-aDG cells, AlphaScreen; AID 624168, 2012; 360,000 tested, 0.22% active; activation, % at 10 µM; alpha-DG glycosylation AlphaScreen (IIH6); 0% Pro5, 100% B10-LARGE cell signal;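 active = activation of at least 8% versus controls, or a plate z-score of at least 8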;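 note: Pro5 are CHO cells carrying HIG-tagged alpha-DG that lacks glycosylation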
MPTP inh: mitochondrial permeability transition pore inhibitors, primary screen, biochemical, isolated mouse mitochondria, absorbance; Ca2+ swelling absorbance, 30 min; inhibition, % at 10 µM; 360,000 tested, 1.4% active;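 active = inhibition of 50% or more, scaled per plate between neutral and stimulator controls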;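 note: 0% = DMSO wells given calcium and 100% = 1 mM EGTA wells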
Mot1 SUMO dose: growth restoration of Mot1-301 yeast on galactose, dose response, SUMO pathway inhibitor project, whole organism, S. cerevisiae, ATP luminescence, cherry-picked samples. shares compounds with SUMO Mot1 rescue. 2,300 tested, under 10 active. growth activity, percent, % at 42 µM. S. cerevisiae Mot1-301 galactose growth, 24 h; -100 = growth of slx-deleted rescue strain;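 active = Signal drops as the depositor expects, and the fitted half-maximal dose is no more than ten times the top valid tested dose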;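 note: more negative values mean stronger growth rescue toward the control strain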
An asterisk follows results filed as active; x = no result shown; + = active, no number; [ ] = remark or other dose. Sampled rows, rich in hits. Any-hit rate of the full collection: about 3.8%.

SMILES | H9c2 protect | CR mimetic SO | SUMO Mot1 rescue | FAS-TE inh | aDG glyco up | MPTP inh | Mot1 SUMO dose
Cc1ccc(S(=O)(=O)NCCC(=O)Nc2ccc(Cl)c(Cl)c2)cc1C | -14.6 | 122.3 | 17.5 | 11.9 | 1.2 | 37.1 | x
Cc1ccc(C)n1-c1ccc(N(C)C)cc1 | -21.1 | 111.4 | + | 1.8 | -0.3 | -3.0 | -0.1
Cc1cc(NC(=O)c2ccc3c(c2)C(=O)N(C(C)(C)C)C3=O)no1 | 1.8 | 109.8 | 446.7* | -6.0 | -0.5 | -0.6 | 0.0
C/C(=N\NC(=O)c1nn(C)c(C)c1Br)c1ccc(NC(=O)c2ccoc2C)cc1 | 16.7 | 90.8 | 6.8 | -8.7 | -0.2 | 0.6 | x
Cc1c(Cl)c([N+](=O)[O-])nn1CC(=O)NC12CC3CC(CC(C3)C1)C2 | -15.3 | 103.0 | 952.1* | 22.9 | -0.2 | -0.2 | -0.3
COc1ccccc1NC(=O)c1ccccc1NS(=O)(=O)c1cccs1 | -8.2 | 101.2 | -13.2 | 1.0 | 0.1 | 12.8 | x
CCOC(=O)c1c(NC(=O)c2nn(CC)cc2Br)sc(C)c1C | -3.8 | 111.5 | 14.2 | 27.2 | 0.2 | 2.6 | x
COc1ccc(OCC(=O)Nc2ccccc2C(=O)NC2CC2)cc1 | 7.9 | 89.0 | 39.9 | -1.8 | -0.1 | -0.9 | x
O=C(O)c1ccc(CNC(=O)c2ccccc2NC(=O)c2ccc([N+](=O)[O-])cc2)cc1 | 17.1 | 114.5 | 713.5* | -1.8 | -0.3 | -1.2 | 0.3
CN1CCN(C(=O)c2ccc(Cl)cc2)CC1 | -4.1 | 108.9 | -0.8 | -5.9 | -0.2 | 0.2 | x
CN(C)/C=C/C(=O)c1ccncc1 | 4.7 | 96.2 | 876.5* | -2.2 | 0.5 | -1.6 | 0.0
O=C(CS(=O)c1ccc(C(F)(F)F)cc1[N+](=O)[O-])Oc1ccc(Cl)cc1 (stereo not given) | -9.3 | 107.3 | 380.3* | 18.2 | -0.2 | 4.4 | -0.3
Cc1ccccc1-n1ncc2c([N+](=O)[O-])cc([N+](=O)[O-])cc21 | -16.3 | 137.7 | 420.6* | 16.5 | 2.6 | -0.9 | -0.7
CC(C)C(C(=O)NCC1CCCO1)N(C(=O)CNS(=O)(=O)c1ccc(F)cc1)C1CCCCC1 (stereo not given) | -0.9 | 102.0 | 0.8 | -4.4 | 0.0 | -0.2 | x
COc1ccc(Cl)cc1C(=O)NNC(=O)c1nn(C)c(=O)c2ccccc12 | 30.5 | 95.7 | -1.2 | 6.2 | 0.4 | -1.8 | x
CN(C)/C=C/C(=O)c1ccc(Br)cc1 | -3.9 | 90.3 | 8.6 | 3.1 | -0.2 | 2.7 | x
Cc1ccccc1P(=O)(CO)c1ccccc1C | 3.9 | 104.2 | 413.9* | -4.5 | -0.1 | 1.6 | 0.6
CC(C)(c1ccccc1)c1ccc(OCCN2CCOCC2)cc1 | -3.3 | 106.4 | 443.6* | 1.0 | 0.1 | -1.0 | -0.1
O=[N+]([O-])c1ccc(-c2csc(N3CCc4ccccc4C3)n2)cc1 | -6.0 | 105.7 | 366.7* | 22.4 | -0.4 | 3.5 | -0.2
CN(CC(=O)Nc1cccc(F)c1)CC(=O)Nc1cccc(S(N)(=O)=O)c1 | 6.7 | 100.0 | 739.6* | -2.9 | 0.0 | 1.1 | 0.2
CN(C(=O)c1ccncc1)c1nnc(-c2cnccn2)s1 | -0.5 | 98.1 | 365.2* | -14.2 | -0.3 | -1.3 | 0.4
CC(=O)c1c(C)oc2ccc(N(C(C)=O)S(=O)(=O)c3cccc([N+](=O)[O-])c3)cc12 | -6.0 | 93.7 | -9.0 | 34.2 | 0.3 | 3.1 | x
CCOC(=O)c1cnc2ccc(OC)cc2c1Nc1ccc2c(c1)OCCO2 | -21.6 | 101.9 | 12.4 | 21.4 | -0.2 | 4.3 | x
CC1CC(NC(=O)c2c(O)nc3sccn3c2=O)CC(C)(C)C1 (stereo not given) | 10.3 | 102.0 | -3.9 | 18.1 | 0.3 | -0.5 | x
COc1cc(/C=N/n2c(C3CCCCC3)n[nH]c2=S)cc(OC)c1O | -5.4 | 98.5 | 400.4* | -3.3 | -0.2 | 0.4 | 1.4
SMILES | H9c2 protect | CR mimetic SO | SUMO Mot1 rescue | FAS-TE inh | aDG glyco up | MPTP inh | Mot1 SUMO dose
CCCc1c(-c2cccc(Cl)c2)ncn1CCc1ccccc1OC | x | x | x | 22.0 | 0.1 | 1.2 | x
CCOc1cc(C(N)=O)cc(Cl)c1OCc1ccccc1 | 0.1 | 92.8 | 441.6* | 1.3 | 0.0 | 0.0 | -0.1
COc1ccc2c(Cl)c(C(=O)NN3CCN(C)CC3)sc2c1 | 6.4 | 84.4 | 586.7* | -7.2 | -0.2 | 6.6 | -0.8
Cc1cccc(NS(=O)(=O)c2ccc3[nH]c(=O)cc(C(=O)O)c3c2)c1 | -1.2 | 91.7 | 543.6* | -3.5 | 0.3 | 0.5 | 1.0[21 µM]
Cc1ccc(-n2c(-c3ccco3)nc3c(cnn3-c3ccc(C)cc3)c2=O)cc1 | -12.5 | 101.5 | 734.2* | 13.7 | -0.2 | 0.4 | 0.2
CCC1(c2ccc(F)cc2)NC(=O)N(CC(=O)N2c3ccccc3CC2C)C1=O (stereo not given) | 3.8 | 95.5 | 0.8 | 5.0 | 0.1 | -0.3 | x
CCOC(=O)N1CCN(C(=O)c2ccc3ccccc3c2)CC1 | -3.6 | 104.6 | 379.2* | -2.0 | 0.0 | 5.0 | -0.1
O=C(CN(C(=O)CNC(=O)c1ccco1)c1ccc2c(c1)OCO2)NC1CCCCC1 | -7.0 | 92.1 | -3.8 | 15.9 | -0.1 | 1.1 | x
CN(C)c1ccc(-c2ccnc3c2CC(C)(C(=O)NCc2ccco2)O3)cc1 (stereo not given) | 1.2 | x | x | 2.5 | -0.3 | 1.0 | x
CCCCC1=CC2=CC(=O)C(C)(OC(=O)CC)C(=O)C2=CN1CCc1ccc(Br)cc1 (stereo not given) | -5.6 | 103.3 | 525.9* | 23.4 | 0.0 | 1.0 | -0.4
C[C@@H](CO)NC(=O)c1nc[nH]c1C(=O)N[C@H](C)c1ccccc1 | -5.0 | x | x | -5.7 | 0.0 | 0.2 | x
Cc1cc2nc(C)c(Cl)c(=O)n2[nH]1 | -5.7 | 104.2 | -6.2 | -6.0 | -0.1 | -1.1 | x
Cc1c(C2(O)CCCCC2)[nH]c2ccc(C#N)cc12 | -16.3 | 94.8 | 369.9* | -1.0 | 0.4 | 1.2 | -0.2
CC1CCCC(NC(=O)CSc2nnc(C(F)(F)F)n2C)C1C (stereo not given) | -3.0 | 93.1 | -7.8 | -5.3 | 0.5 | 0.1 | x
O=C(CC(c1ccccc1)c1ccccc1)NCCOCc1ccccc1 | -1.2 | 75.8 | 403.2* | 9.9 | 0.1 | -0.8 | 0.2
CC(C)CCn1c(=O)c2ccccc2c2ccccc2c1=O | -13.0 | 115.5 | + | 15.3 | -0.1 | 2.6 | -0.2
CC(=O)c1cccc(NC(=O)NC2CCCCCCC2)c1 | -0.2 | 104.2 | -12.3 | 1.7 | 0.2 | 0.3 | x
O=S(=O)(c1ccccc1)N1CCN(c2nc3ccccc3s2)CC1 | -6.9 | 118.7 | 452.6* | -2.9 | -0.1 | 4.2 | -0.1
O=C1c2ccccc2C(c2nnnn2-c2ccc3c(c2)OCCO3)N1C1CC1 (stereo not given) | x | x | x | -9.1 | 0.6 | -0.2 | x

Assay outcomes: PubChem, several laboratories
